# Results filed as inconclusive are left out. A call without a number means that no potency is given here. The source made the active and inactive calls. Unless noted, calls follow the shape of the dose curve; as a rule, active = well fitted curve in the direction sought with a large enough effect; inconclusive = small, poorly fitted or top-dose-only effect, or another doubt; inactive = no such curve, though single readings can be large; an effect the other way counts as inactive or inconclusive.
# Tests used:
# [1] = Primary qHTS for small molecule stabilizers of the endoplasmic reticulum resident proteome: Secreted ER Calcium Modulated Protein (SERCaMP) assay (AID 1508630)
# In short: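 GLuc-SERCaMP-expressing SH-SY5Y cells, pretreated 16 h with compound, are challenged with thapsigargin to empty ER calcium stores; after 4 h, coelenterazine is added directly to the medium and luminescence is imaged.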
# Papain (Carica papaya) = Papain (Carica papaya) (UniProt P00784); assay: Primary qHTS assay for inhibitors of the protease papain (AID 1645873);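 also: papain turnover of Z-FR-AMC read as the AMC fluorescence gain over 10 min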; also: potency is read from the fitted curve at half-maximal effect
# [2] = biological target: Calcium and integrin-binding protein 1 (Homo sapiens) (UniProt Q99828); assay: Validation qHTS for Identification of Calcium Integrin Binding protein 1 (CIB1) Competitor (AID 1508618); also: potency is read from the fitted curve at half-maximal effect
# In short: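 CIB1-GST (1 uM final) incubated 15 min at room temperature with compounds (up to 114 uM), then FITC-labelled alphaIIb peptide (100 nM) added. FP read (Ex 480/Em 540) after 15 min, pH 7.4 buffer containing 5 mM CaCl2.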
# [3] = Primary qHTS for inhibitors of nuclear receptor binding SET domain protein 2 (NSD2) in an isogenic RCH-ACV NSD2 p.E1099K mutant (9B) (AID 1645876); also: potency is read from the fitted curve at half-maximal effect; nearly all actives have a fitted effect of over 70% in size
# [4] = Primary qHTS for inhibitors of nuclear receptor binding SET domain protein 2 (NSD2) in an RCH-ACV wild type WT cells (2C) (AID 1645877); also: nearly all actives have a fitted effect of over 70% in size; also: potency is read from the fitted curve at half-maximal effect
# [5] = biological target: Catechol O-methyltransferase (Homo sapiens) (UniProt P21964); assay: Confirmatory Screen for Target Class Profiling of Small Molecule Inhibitors of Methyltransferases (AID 1745852; calls by dose curve; also: potency is read from the fitted curve at half-maximal effect); conditions: MTase-Glo luminescence, SAH detection, recombinant enzyme; measured here: COMT max response; stronger effect = lower value
# [6] = biological target: Guanidinoacetate N-methyltransferase (Homo sapiens) (UniProt Q14353); assay: as above; conditions: MTase-Glo luminescence, SAH detection, recombinant enzyme; activity change, negative = inhibition: at 57.3 µM (top of the series)
# [7] = biological target: Nicotinamide N-methyltransferase (Homo sapiens) (UniProt P40261); assay: as above; conditions: MTase-Glo luminescence, SAH detection, recombinant enzyme; measured here: NNMT max response; stronger effect = lower value
# [8] = biological target: Phenylethanolamine N-methyltransferase (Homo sapiens) (UniProt P11086); assay: as above; conditions: MTase-Glo luminescence, SAH detection, recombinant enzyme; measured here: PNMT max response; stronger effect = lower value
# [9] = Primary qHTS for inhibitors of La Crosse Virus (LACV) - induced cell death in SH-SY5Y cells (AID 1508616);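 also: top concentration of the series differs between compounds; higher means more rescue of cells from virus-induced death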
# In short: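 Protection against LACV-induced cell death is scored in SH-SY5Y cells exposed to compounds and virus (0.01 MOI) for 6 days. Data normalized to virus-infected DMSO wells and virus-free DMSO wells.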
# [10] = biological target: Rap guanine nucleotide exchange factor 3 (Homo sapiens) (UniProt O95398); assay: Confirmatory qHTS for agonist of cAMP-regulated guanine nucleotide exchange factor 3 (EPAC1) (AID 1645881);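 also: EPAC1 catalysed release of BODIPY-GDP from Rap1B seen as fluorescence loss; nearly all actives have a fitted effect of over 75% in size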
# [11] = biological target: Rap guanine nucleotide exchange factor 4 (Homo sapiens) (UniProt Q8WZA2); assay: Confirmatory qHTS for agonist of cAMP-regulated guanine nucleotide exchange factor 4 (EPAC2) (AID 1645884);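 also: nucleotide exchange releases bodipy-GDP from Rap1 and this lowers its fluorescence; nearly all actives have a fitted effect of over 65% in size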
# [12] = biological target: Rap guanine nucleotide exchange factor 4 (Homo sapiens) (UniProt Q8WZA2); assay: Confirmatory qHTS for antagonist of cAMP-regulated guanine nucleotide exchange factor 4 (EPAC2) (AID 1645885); also: potency is read from the fitted curve at half-maximal effect; nearly all actives have a fitted effect of over 25% in size
# [13] = biological target: Rap guanine nucleotide exchange factor 3 (Homo sapiens) (UniProt O95398); assay: Counterscreen qHTS for antagonist of cAMP-regulated guanine nucleotide exchange factor 3 (EPAC1) (AID 1645888);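 also: fluorescence loss as bound BODIPY-GDP is released from Rap1B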
# In short: (§1)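 Rap1B–BODIPY-GDP (250 nM) with 50 uM GDP; compounds pin-transferred to 9.74 nM–152 uM final (activator) or from 7.32 nM upwards (inhibitor). Fluorescence Ex/Em 480/540 nm read at 5 and 30 min, then after adding cAMP or buffer, at room temperature.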
# [14] = biological target: Rap guanine nucleotide exchange factor 3 (Homo sapiens) (UniProt O95398); assay: Counterscreen qHTS for agonist of cAMP-regulated guanine nucleotide exchange factor 3 (EPAC1) (AID 1645889); also: nearly all actives have a fitted effect of over 40% in size
# In short: as §1
# [15] = Cell Viability qHTS for small molecule stabilizers of the endoplasmic reticulum resident proteome (AID 1508629); conditions: cell viability counter-screen, 100 nM thapsigargin for final 4 h;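 also: human SH-SY5Y neuroblastoma cells carrying the GLuc-SERCaMP reporter; compound exposure about 46 h in total before the viability read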
# Chain of Rap guanine nucleotide exchange factor 3 (Homo sapiens) (O95398 whole entry, looked up): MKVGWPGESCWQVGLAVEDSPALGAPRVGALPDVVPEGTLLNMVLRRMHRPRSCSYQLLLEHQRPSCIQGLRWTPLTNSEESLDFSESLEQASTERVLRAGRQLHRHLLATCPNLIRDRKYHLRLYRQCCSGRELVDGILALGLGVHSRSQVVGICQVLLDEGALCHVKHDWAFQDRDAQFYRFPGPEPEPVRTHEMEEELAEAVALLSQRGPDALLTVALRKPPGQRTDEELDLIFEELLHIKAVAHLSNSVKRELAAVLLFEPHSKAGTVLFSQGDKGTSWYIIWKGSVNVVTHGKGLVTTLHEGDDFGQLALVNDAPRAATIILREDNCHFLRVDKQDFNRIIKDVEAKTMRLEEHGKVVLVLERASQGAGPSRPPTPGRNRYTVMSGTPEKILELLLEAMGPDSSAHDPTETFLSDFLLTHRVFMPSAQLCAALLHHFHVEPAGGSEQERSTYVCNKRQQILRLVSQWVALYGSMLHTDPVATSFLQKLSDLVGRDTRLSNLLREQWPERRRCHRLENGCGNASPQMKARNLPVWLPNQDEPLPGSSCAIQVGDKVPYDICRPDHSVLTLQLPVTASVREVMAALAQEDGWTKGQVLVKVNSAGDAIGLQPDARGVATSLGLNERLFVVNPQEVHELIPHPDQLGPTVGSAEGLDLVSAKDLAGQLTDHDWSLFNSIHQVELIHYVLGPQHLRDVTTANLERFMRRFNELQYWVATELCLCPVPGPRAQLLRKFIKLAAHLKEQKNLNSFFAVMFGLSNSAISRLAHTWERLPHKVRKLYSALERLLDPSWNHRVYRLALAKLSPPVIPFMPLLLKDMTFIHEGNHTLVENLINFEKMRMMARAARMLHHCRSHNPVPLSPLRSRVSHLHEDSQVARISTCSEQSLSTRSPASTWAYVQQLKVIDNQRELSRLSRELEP
# Chain of Papain (Carica papaya) (P00784 whole entry, looked up): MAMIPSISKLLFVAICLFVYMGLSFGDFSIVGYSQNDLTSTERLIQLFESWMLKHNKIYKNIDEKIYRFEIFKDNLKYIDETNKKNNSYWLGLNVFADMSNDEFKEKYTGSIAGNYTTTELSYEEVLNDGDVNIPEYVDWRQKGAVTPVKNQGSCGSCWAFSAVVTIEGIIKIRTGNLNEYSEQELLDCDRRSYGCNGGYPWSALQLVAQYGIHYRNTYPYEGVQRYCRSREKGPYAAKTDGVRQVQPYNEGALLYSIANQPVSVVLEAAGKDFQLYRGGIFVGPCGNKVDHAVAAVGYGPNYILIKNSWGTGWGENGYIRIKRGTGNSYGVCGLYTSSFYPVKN
# Chain of Calcium and integrin-binding protein 1 (Homo sapiens) (Q99828 whole entry, looked up): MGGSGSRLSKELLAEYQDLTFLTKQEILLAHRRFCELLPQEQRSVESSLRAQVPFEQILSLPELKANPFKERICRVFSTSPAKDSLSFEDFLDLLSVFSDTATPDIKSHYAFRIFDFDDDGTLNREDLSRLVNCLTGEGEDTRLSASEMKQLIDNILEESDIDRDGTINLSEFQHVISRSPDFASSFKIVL
# Chain of Rap guanine nucleotide exchange factor 4 (Homo sapiens) (Q8WZA2 whole entry, looked up): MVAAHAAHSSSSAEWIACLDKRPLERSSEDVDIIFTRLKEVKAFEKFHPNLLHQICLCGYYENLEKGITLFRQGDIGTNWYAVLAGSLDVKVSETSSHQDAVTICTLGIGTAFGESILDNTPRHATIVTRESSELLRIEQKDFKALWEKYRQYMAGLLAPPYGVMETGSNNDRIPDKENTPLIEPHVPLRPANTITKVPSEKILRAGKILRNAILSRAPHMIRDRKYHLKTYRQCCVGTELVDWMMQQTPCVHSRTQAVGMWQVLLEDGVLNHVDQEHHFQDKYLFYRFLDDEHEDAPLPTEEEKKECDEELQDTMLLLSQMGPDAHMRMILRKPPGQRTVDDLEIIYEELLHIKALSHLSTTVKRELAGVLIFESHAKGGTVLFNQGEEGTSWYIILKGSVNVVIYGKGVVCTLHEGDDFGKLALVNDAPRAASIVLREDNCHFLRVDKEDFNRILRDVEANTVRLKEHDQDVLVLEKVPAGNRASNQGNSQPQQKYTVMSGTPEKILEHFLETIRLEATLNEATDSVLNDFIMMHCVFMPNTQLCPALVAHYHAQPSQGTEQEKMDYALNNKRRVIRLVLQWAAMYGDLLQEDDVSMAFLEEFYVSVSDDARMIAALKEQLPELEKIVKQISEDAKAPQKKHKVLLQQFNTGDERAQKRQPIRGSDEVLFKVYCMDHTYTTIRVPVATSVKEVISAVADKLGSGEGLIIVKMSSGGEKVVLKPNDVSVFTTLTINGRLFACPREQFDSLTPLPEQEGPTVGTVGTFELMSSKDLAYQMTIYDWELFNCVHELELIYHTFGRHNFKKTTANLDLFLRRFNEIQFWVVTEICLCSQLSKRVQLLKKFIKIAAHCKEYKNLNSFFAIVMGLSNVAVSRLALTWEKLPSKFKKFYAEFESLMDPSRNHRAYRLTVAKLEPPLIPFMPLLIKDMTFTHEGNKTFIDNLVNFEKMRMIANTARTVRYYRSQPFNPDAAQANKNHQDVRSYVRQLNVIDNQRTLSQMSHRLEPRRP
# Chain of Phenylethanolamine N-methyltransferase (Homo sapiens) (P11086 whole entry, looked up): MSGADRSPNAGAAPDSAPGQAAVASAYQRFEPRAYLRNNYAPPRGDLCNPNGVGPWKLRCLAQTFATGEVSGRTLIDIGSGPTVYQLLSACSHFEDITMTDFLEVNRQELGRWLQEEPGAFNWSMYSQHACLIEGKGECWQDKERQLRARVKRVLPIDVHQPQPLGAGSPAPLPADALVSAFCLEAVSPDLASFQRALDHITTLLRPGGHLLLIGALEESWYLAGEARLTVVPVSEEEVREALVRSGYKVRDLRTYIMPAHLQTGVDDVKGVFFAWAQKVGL
# Chain of Nicotinamide N-methyltransferase (Homo sapiens) (P40261 whole entry, looked up): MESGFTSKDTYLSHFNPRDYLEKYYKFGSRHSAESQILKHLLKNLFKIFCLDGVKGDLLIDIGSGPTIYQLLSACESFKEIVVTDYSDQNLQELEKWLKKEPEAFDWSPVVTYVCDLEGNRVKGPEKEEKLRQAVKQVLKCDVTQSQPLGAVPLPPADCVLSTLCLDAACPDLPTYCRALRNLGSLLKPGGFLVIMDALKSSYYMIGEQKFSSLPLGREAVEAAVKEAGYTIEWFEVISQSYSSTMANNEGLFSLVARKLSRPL
# Chain of Catechol O-methyltransferase (Homo sapiens) (P21964 whole entry, looked up): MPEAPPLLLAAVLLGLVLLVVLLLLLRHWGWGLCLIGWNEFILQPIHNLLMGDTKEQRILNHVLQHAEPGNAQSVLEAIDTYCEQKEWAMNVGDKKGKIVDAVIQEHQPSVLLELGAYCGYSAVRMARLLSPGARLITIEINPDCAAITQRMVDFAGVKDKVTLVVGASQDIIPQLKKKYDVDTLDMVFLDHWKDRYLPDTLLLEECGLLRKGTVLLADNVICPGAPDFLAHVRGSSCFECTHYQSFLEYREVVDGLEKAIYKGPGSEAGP
smiles,measurement,setting,value
COc1ccc(NC(=O)c2ccc(-c3ccc(-c4noc(C)n4)cc3C)cc2)cc1N1CCN(C)CC1,Potency,[1],inactive
same,Potency,Papain (Carica papaya),inactive
N=C(N)c1ccc(OCCCCCOc2ccc(C(=N)N)cc2)cc1 (tested in a mixture with another compound),Potency,[2],inactive
same,Potency,[1],inactive
same,Potency,Papain (Carica papaya),inactive
CN1CCN(c2nc3cc(C(F)(F)F)ccc3n3cccc23)CC1,Potency,Papain (Carica papaya),inactive
c1ccc(CN2CCC3(CCCc4ccccc43)CC2)cc1,Potency,[2],inactive
same,Potency,[1],inactive
same,Potency,Papain (Carica papaya),inactive
N#Cc1cc([N+](=O)[O-])c2sc(C(N)=O)[n+]([O-])c2c1,Potency,[2],inactive
same,Potency,Papain (Carica papaya),inactive
same,Potency,[3],8.2 µM (active)
same,Potency,[4],10.3 µM (active)
COc1ccc(-c2cc3ncc(C)n3c(Nc3ncccc3C(N)=O)n2)cc1OC,Potency,[2],inactive
Cn1c(=O)c2[nH]c(C3CCCC3)nc2n(C)c1=O,Potency,[2],inactive
same,Potency,[1],inactive
O=C1Cc2c([nH]c3ccc(Br)cc23)-c2ccccc2N1,Potency,[1],inactive
same,Potency,Papain (Carica papaya),inactive
same,Potency,[3],6.51 µM (active)
same,Potency,[4],5.8 µM (active)
CCCn1c(=O)c2[nH]c(C3CCCC3)nc2n(CCC)c1=O,Potency,[2],inactive
same,Potency,[1],inactive
same,Potency,Papain (Carica papaya),inactive
O=c1oc(Cl)c(Cl)c2ccccc12,Potency,[1],inactive
same,Potency,Papain (Carica papaya),inactive
CCN(CC)CCCCCCCCOC(=O)c1cc(OC)c(OC)c(OC)c1,Potency,[2],inactive
same,Potency,[1],inactive
same,Potency,Papain (Carica papaya),inactive
same,activity,[5],8.45%
same,"activity change, negative = inhibition",[6],4.66%
same,activity,[7],-0.607%
same,activity,[8],0.819%
O=c1cc(-c2ccccc2F)[nH]c2cc3c(cc12)OCO3,Potency,[2],inactive
same,Potency,[1],inactive
CCCc1c(OCCCOc2ccc(OCC(=O)O)cc2)ccc(C(C)=O)c1O,Potency,[9],inactive
same,Potency,[4],inactive
same,Potency,[10],inactive
same,Potency,[11],inactive
same,Potency,[12],15.6 µM (active)
same,outcome,[13],inactive
same,outcome,[14],inactive
same,activity,[5],14.3%
same,"activity change, negative = inhibition",[6],1.18%
same,activity,[7],-16.7%
same,activity,[8],0.821%
CN1CCCC1CCOC(C)(c1ccccc1)c1ccc(Cl)cc1 (stereo unspecified),Potency,[2],inactive
same,max response,[15],8.32% (inactive)
same,Potency,Papain (Carica papaya),inactive
CCN(c1nc(N)c(C(=O)N=C(N)N)nc1Cl)C(C)C,Potency,[2],inactive
same,Potency,Papain (Carica papaya),inactive
Nc1ccc2c3c(cccc13)C(=O)NC2=O,Potency,[2],2.51 µM (active)
same,Potency,[1],inactive
same,activity,[5],1.42%
same,"activity change, negative = inhibition",[6],4.2%
same,activity,[7],-4.84%
same,activity,[8],2.54%
O[Si](CCCN1CCCCC1)(c1ccc(F)cc1)C1CCCCC1 (stereo unspecified),Potency,[2],inactive
same,Potency,Papain (Carica papaya),inactive
Cn1c(=O)c2[nH]c(-c3ccc(S(=O)(=O)O)cc3)nc2n(C)c1=O,Potency,[9],inactive
same,Potency,[1],inactive
same,Potency,Papain (Carica papaya),25.1 µM (active)
same,activity,[5],-8.67%
same,"activity change, negative = inhibition",[6],1.75%
same,activity,[7],-17.8%
same,activity,[8],-5.47%
O=C(O)Cc1c[nH]c2ccc(O)cc12,Potency,[2],inactive
same,Potency,Papain (Carica papaya),inactive
CC[n+]1c(/C=C/C=C2/N(C)c3ccccc3C2(C)C)sc2ccccc21,Potency,[2],inactive
same,Potency,Papain (Carica papaya),inactive
O=C(O)C1=CC(=C(c2ccc(O)c(C(=O)O)c2)c2ccc(O)c(C(=O)O)c2)C=CC1=O,Potency,Papain (Carica papaya),7.94 µM (active)
same,activity,[5],-24.2%
same,Potency,[6],24.3 µM (active)
same,activity,[7],-4.1%
same,activity,[8],2.52%
Nc1nc2ccc(Cl)cc2c2nc(-c3ccco3)nn12,Potency,[2],inactive
same,Potency,[1],inactive
same,Potency,Papain (Carica papaya),22.4 µM (active)
S=C(S)N1CCCC1,Potency,[2],inactive
same,Potency,[1],inactive
same,Potency,Papain (Carica papaya),inactive
C[C@](Cc1ccc(O)c(O)c1)(NN)C(=O)O,Potency,[2],inactive
same,Potency,Papain (Carica papaya),inactive
same,activity,[5],156%
same,"activity change, negative = inhibition",[6],0.684%
same,activity,[7],-8.36%
same,activity,[8],2.39%
N#C/C(=C\c1ccc(O)c(O)c1)C(=O)NCCc1ccccc1,Potency,[9],inactive
same,Potency,Papain (Carica papaya),inactive
same,activity,[5],85.9%
same,Potency,[6],0.432 µM (active)
same,activity,[7],-37.9%
same,activity,[8],0.462%
O=C1OC(=O)C2C3CCC(O3)C12 (stereo unspecified),Potency,[2],inactive
same,Potency,[1],inactive
same,Potency,Papain (Carica papaya),inactive
NC(=O)CNCCC(c1ccccc1)c1ccccc1,Potency,[2],inactive
same,Potency,[1],inactive
same,Potency,Papain (Carica papaya),inactive
CN(C)CCC(c1ccc(Br)cc1)c1ccccn1 (stereo unspecified),Potency,[2],inactive
same,Potency,[1],inactive
same,Potency,Papain (Carica papaya),inactive
NS(=O)(=O)c1cccc2c1c([N+](=O)[O-])cc1nc(O)c(O)nc12,Potency,[9],inactive
same,activity,[5],-92.9%
same,"activity change, negative = inhibition",[6],0.0632%
same,activity,[7],-6.69%
same,activity,[8],1.61%

# Reference: PubChem BioAssay (NCATS)
